Measured values as given in the supplement of paper PMC11732987, “Enantioselective OTUD7B fragment discovery through chemoproteomics screening and high-throughput optimisation” (Communications Chemistry, 2025).

Tests used:
Experiment in all cases: log2 ratio of Biotin-Ahx-Ub-VS probe labelling (fragment/DMSO); higher = less target engagement (more negative = stronger competition), active = hit call of the paper (q ≤ 0.05, log2 ratio ≤ -1)
Details in all cases: compound concentration: 200 uM; treatment time: 3 h
ALG13 = target: T1, ALG13 (UniProt Q9NP73)
T1 sequence (whole entry): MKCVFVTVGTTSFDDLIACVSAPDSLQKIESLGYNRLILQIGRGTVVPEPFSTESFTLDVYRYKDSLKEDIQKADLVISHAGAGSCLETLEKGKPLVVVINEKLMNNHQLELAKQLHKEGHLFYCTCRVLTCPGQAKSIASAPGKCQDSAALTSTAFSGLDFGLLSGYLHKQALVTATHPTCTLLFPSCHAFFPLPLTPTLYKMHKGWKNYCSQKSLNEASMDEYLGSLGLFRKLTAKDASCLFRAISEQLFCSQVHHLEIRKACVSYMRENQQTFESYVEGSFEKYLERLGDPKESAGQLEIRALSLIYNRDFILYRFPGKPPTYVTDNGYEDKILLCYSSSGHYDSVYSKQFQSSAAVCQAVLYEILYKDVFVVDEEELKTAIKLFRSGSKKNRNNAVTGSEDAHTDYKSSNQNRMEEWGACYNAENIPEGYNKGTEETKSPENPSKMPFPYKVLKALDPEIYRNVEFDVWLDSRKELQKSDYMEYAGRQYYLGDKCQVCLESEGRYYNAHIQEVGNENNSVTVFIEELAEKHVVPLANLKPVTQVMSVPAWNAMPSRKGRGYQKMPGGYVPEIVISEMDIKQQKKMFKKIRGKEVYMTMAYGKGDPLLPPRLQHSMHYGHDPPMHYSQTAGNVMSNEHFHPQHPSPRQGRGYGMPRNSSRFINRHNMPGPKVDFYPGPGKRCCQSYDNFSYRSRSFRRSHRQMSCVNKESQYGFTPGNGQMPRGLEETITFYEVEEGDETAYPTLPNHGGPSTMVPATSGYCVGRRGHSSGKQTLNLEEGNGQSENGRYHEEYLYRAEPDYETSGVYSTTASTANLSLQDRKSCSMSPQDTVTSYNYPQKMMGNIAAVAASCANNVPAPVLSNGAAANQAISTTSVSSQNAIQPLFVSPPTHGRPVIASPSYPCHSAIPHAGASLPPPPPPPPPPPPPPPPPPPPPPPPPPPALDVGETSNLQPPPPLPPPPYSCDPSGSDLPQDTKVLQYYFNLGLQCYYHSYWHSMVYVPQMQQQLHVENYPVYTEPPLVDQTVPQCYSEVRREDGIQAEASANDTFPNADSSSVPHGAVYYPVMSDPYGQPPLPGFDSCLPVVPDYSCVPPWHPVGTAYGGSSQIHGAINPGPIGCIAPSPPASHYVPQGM
In short: (§1)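 Average log2 ratios of fragment over vehicle were obtained by unpaired t-test from global-median-normalised Spectronaut label-free quantities. Proteins with ≥2 unique peptides were included. HEK293T lysate (495 µg per sample) was treated in triplicate with fragment at 200 µM or vehicle for 3 h, then with Biotin-Ahx-Ub-VS at 0.5 µM final for 1 h, and labelled DUBs were NeutrAvidin-enriched and run by diaPASEF LC-MS/MS.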

ATXN3 = ATXN3 (UniProt P54252)
Chain of ATXN3 (P54252 whole entry): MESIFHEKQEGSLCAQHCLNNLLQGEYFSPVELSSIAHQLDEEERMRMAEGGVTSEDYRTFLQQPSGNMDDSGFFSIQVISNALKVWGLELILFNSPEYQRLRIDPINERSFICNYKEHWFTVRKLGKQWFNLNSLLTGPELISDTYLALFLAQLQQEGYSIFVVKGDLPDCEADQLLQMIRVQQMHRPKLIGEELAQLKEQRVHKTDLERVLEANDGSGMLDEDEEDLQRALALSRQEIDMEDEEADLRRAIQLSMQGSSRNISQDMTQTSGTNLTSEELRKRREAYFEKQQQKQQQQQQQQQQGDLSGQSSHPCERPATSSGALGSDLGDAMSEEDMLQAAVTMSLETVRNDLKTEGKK
In short: as §1

BAP1 = target: T2, BAP1 (UniProt Q92560)
T2 sequence (whole entry): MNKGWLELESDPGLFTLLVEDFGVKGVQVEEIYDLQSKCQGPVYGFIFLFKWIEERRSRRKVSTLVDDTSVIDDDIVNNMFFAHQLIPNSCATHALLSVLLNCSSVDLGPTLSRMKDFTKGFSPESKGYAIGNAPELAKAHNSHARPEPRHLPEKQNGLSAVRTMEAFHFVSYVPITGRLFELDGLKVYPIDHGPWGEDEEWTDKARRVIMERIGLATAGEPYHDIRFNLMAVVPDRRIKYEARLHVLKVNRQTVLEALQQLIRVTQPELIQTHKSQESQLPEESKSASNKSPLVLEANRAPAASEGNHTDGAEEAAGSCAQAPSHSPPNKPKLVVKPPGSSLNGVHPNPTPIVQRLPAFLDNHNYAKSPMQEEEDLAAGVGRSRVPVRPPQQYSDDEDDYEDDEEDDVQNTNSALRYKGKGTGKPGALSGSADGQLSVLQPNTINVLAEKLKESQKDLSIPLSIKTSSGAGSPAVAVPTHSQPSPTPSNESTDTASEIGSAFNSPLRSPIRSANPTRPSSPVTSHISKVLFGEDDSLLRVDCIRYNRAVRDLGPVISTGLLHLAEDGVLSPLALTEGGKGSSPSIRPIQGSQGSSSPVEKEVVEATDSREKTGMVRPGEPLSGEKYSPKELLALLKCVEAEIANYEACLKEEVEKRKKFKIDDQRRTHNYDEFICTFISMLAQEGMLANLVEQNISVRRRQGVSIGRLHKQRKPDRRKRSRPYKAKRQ
In short: as §1

EIF3F = EIF3F (UniProt O00303)
Chain of EIF3F (O00303 whole entry): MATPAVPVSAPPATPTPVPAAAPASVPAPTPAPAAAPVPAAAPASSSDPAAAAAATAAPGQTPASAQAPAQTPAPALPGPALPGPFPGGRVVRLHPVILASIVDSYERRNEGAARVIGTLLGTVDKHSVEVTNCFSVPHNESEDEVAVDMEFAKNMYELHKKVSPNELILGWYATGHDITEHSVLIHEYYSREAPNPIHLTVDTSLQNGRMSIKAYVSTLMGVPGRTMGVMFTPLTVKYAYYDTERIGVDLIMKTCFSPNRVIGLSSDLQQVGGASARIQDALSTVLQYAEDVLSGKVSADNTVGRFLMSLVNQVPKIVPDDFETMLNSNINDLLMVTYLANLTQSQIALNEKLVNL
In short: as §1

EIF3H = EIF3H (UniProt O15372)
Chain of EIF3H (O15372 whole entry): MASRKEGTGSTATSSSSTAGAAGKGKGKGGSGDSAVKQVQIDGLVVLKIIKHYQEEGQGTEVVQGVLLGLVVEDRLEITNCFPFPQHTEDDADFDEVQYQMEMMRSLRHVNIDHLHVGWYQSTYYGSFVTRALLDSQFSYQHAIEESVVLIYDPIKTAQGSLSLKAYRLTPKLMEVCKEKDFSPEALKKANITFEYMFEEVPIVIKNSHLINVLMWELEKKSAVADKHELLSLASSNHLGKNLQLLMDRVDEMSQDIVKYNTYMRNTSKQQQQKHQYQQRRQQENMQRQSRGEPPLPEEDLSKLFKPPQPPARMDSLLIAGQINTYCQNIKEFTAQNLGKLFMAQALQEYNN
In short: as §1

FAM105A = target: T3, FAM105A (UniProt Q9NUU6)
T3 sequence (whole entry): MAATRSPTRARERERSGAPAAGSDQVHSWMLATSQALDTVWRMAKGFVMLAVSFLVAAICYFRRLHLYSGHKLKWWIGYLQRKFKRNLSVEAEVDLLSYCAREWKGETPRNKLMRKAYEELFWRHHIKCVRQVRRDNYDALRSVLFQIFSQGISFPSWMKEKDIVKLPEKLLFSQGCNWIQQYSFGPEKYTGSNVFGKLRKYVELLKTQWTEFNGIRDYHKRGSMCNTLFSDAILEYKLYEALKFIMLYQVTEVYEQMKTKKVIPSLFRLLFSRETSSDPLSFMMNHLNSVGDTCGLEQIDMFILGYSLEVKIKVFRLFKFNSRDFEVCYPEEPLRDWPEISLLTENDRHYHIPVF
In short: as §1

OTUB1 = OTUB1 (UniProt Q96FW1)
Chain of OTUB1 (Q96FW1 whole entry): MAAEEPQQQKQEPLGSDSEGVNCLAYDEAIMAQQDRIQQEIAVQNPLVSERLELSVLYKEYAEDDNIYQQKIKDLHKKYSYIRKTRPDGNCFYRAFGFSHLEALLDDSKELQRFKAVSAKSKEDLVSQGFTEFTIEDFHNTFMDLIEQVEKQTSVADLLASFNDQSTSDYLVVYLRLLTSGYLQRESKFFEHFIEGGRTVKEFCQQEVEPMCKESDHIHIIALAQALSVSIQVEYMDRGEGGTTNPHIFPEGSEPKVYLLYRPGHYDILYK
In short: as §1

OTUD4 = target: T4, OTUD4 (UniProt Q01804)
T4 sequence (whole entry): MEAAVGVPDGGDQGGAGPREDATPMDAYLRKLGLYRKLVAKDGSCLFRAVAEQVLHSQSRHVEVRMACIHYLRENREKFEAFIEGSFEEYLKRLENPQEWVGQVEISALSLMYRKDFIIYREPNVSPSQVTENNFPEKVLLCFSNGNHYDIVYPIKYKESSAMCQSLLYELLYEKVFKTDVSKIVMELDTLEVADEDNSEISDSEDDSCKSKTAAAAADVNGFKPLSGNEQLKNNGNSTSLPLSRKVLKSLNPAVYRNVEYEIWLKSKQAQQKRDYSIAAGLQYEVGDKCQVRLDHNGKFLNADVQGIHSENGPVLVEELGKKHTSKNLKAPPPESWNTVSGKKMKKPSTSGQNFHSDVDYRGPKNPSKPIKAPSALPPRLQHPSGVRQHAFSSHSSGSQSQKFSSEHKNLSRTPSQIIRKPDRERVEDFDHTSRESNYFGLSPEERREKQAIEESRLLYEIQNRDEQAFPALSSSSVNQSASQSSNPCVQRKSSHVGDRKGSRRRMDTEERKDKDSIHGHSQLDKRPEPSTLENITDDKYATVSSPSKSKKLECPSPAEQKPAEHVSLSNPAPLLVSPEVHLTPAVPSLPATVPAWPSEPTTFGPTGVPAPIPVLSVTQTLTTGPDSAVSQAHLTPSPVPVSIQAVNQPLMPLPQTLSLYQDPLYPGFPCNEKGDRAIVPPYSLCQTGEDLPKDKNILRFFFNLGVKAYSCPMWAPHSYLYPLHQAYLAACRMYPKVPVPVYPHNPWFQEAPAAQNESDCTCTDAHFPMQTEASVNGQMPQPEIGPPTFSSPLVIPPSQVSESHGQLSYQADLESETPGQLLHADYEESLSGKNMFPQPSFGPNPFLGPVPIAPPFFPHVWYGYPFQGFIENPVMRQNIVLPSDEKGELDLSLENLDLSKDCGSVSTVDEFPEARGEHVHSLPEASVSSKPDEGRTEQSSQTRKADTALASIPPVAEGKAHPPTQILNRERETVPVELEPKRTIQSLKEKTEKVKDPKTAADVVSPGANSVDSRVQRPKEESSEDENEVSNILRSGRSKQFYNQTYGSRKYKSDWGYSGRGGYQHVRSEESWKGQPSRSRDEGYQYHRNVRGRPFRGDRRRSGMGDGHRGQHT
In short: as §1

OTUD5 = target: T5, OTUD5 (UniProt Q96G74)
T5 sequence (whole entry): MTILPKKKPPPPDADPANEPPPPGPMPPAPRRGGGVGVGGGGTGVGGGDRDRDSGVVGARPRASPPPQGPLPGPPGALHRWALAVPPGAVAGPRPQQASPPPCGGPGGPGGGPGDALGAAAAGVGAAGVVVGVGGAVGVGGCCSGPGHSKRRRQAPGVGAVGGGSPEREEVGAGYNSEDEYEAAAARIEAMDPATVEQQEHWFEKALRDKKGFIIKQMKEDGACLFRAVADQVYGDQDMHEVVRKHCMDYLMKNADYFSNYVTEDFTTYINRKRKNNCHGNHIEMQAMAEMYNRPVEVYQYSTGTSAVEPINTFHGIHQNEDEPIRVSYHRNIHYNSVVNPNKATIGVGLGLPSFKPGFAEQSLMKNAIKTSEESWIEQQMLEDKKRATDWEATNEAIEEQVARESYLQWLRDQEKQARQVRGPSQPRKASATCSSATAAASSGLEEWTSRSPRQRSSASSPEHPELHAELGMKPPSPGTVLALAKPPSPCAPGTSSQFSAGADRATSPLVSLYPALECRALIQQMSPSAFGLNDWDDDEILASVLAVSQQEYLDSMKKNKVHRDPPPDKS
In short: as §1

Measured: log2 ratio of Biotin-Ahx-Ub-VS probe labelling

NS(=O)(=O)c1ccc(Cl)c(NC(=O)CCl)c1
active: BAP1 -4.06 | OTUD4 -2.55 | OTUD5 -1.72
inactive: ALG13 -0.591 | ATXN3 -0.697 | EIF3F -0.117 | EIF3H 0.198 | FAM105A 0.226 | OTUB1 -0.37
